High-throughput results from PubChem.
A selection: hits, their analogues and other compounds. The true share with any hit is near 12%.
CHOP inhibitor: inhibitors of CHOP promoter induction, primary screen, cell-based, unfolded protein response, luciferase reporter. 220,000 compounds, 3.8% hits. CHO-K1 CHOP-promoter luciferase, tunicamycin-induced, 15-18 h. inhibition, % at 10 µM;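 active = compounds that reduced the stress-induced luciferase reporter signal by more than about 70% of percent inhibition, limit read from the data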;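 also: 0% = tunicamycin plus vehicle and 100% = wells without tunicamycin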
WT yeast gro inh: growth inhibition of WT strain, primary screen, mitochondrial fusion inhibitor project, WT and mutant strains, chemical genetic | 190,000 compounds, 2.1% hits | inhibition, % at 10 µM | mitochondrial fusion phenotypic screen; in the data active = inhibition above about 58%; tested in S. cerevisiae
L major viab: Leishmania major promastigote growth inhibition, primary screen; Leishmania major promastigotes, resazurin fluorescence viability; inhibition, % at 10 µM; 200,000 compounds, 9% hits; AID 1063, 2008; in the data active = inhibition above about 50%;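 also: promastigotes grown with compound for 44 hours at 28 °C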
Arbovirus inh: antivirals against arbovirus infection, primary screen, cell-based, full library, 10K replicate subset. arbovirus infection cell-based antiviral screen. 200,000 compounds, 0.37% hits. inhibition, % at 10 µM; in the data active = inhibition above about 30%
* = called active by the depositor; . = no result shown.

SMILES	CHOP inhibitor	WT yeast gro inh	L major viab	Arbovirus inh
CN1/C(=C/C(=O)C2CC2)C(C)(C)c2ccccc21	29	7	10	0
O=C1Nc2cc3c(cc2C1=O)sc1ccccc13	28	.	.	.
CC(=O)c1ccc(-c2cc([C@H]3[C@H]4C=CC[C@@H](C)[C@@H]4C(=O)N3Cc3ccccc3)ccc2F)cc1	18	.	.	.
Cc1cc(C)cc(NC(=O)COc2ccc3c(C)c(Cc4ccccc4)c(=O)oc3c2)c1	30	4	94*	-8
CN(C(=O)CN(c1ccccc1)S(=O)(=O)c1ccc(F)cc1)C1CCS(=O)(=O)C1 (stereo not given)	19	.	.	.
CCN(CC)c1ccc(/C=N/NC(=O)c2cccc(S(=O)(=O)Nc3ccccc3OC)c2)c(O)c1	61	39	100*	-35
O=C(COC(=O)/C=C/c1ccco1)NCc1ccc2c(c1)OCO2	7	8	-6	0
COc1cc(CC(C#N)(CO)c2nc3ccccc3[nH]2)ccc1OC(F)F (stereo not given)	25	12	82*	0
c1ccc2c(c1)OCC(c1csc3ncnc(N4CCCCC4)c13)O2 (stereo not given)	47	36	6	12
Cc1ccsc1/C=N/n1c(C2CCCCC2)n[nH]c1=S	84*	-17	-2	1
CCn1c(Cc2ccccc2)nnc1SCc1ccc([N+](=O)[O-])cc1	-10	5	-3	6
COc1cc2c(cc1NC(=O)Nc1ccccc1)oc1ccccc12	16	69*	4	11
O=C(O)CCc1nn2c3ccccc3nc2n(-c2ccccc2)c1=O	-2	11	-5	0
Cc1noc(C)c1COC(=O)Cc1ccc(Br)cc1	-1	-3	-10	5
COc1ccc(OC)c(S(=O)(=O)NCc2csc(-c3ccccc3)n2)c1	3	-5	78*	7
CCCOc1ccc(C2NC(=S)NC(c3ccccc3)=C2C(=O)Nc2ccc(C)cc2)cc1OC (stereo not given)	20	14	13	-3
Clc1cccc(-c2nc(-c3ccccn3)no2)c1	60	25	-3	-1
O=C(/C=C/c1ccc(Cl)c([N+](=O)[O-])c1)Nc1ccc(N2CCCC2)cc1	3	10	67*	-11
Nc1cc(-c2ccc(Br)cc2)nc2cc(-c3ccccc3)nn12	82*	-18	5	9
O=C(N/N=C1\C/C(=N\NC(=O)c2ccncc2)c2ccccc21)c1ccncc1	-6	25	73*	-27
COc1ccc2c(c1)-c1nc(/N=C/c3c(O)ccc4ccccc34)sc1CC2	30	15	81*	3
COc1cc(C)ccc1OCCOCCOc1ccccc1[N+](=O)[O-]	34	-18	31	0
CCOc1ccccc1-n1nnnc1SCC(=O)O	-4	.	.	.
CS(=O)(=O)c1ccc(S(=O)CC(=O)Oc2ccc(Cl)cc2)c([N+](=O)[O-])c1 (stereo not given)	108*	-6	10	-8
CCOc1cccc(C(=O)N2CCCCC2c2cccnc2)c1 (stereo not given)	-6	4	27	-1
SMILES	CHOP inhibitor	WT yeast gro inh	L major viab	Arbovirus inh
CCCCC(=O)NC(c1cccc([N+](=O)[O-])c1)c1c(OC(C)=O)ccc2ccccc12 (stereo not given)	34	38	89*	16
O=C(NC(Cc1ccccc1)C(=O)O)c1ccc(S(=O)(=O)N2CCCC2)cc1 (stereo not given)	0	-5	72*	14
CN(C(=O)Nc1ccc(Cl)cc1Cl)[C@H]1c2cc(Br)ccc2OC[C@H]1CO	89*	38	6	15
CCn1cc(/C=N\NC(=O)c2ccccc2Cl)cn1	-22	-10	-6	1
CC(C)c1ccc(C(CC(=O)O)NC(=O)c2cccs2)cc1 (stereo not given)	14	-7	-3	1
CCC(=O)NC(Nc1ncc(C)s1)(C(=O)OC)C(F)(F)F (stereo not given)	14	12	-6	10
O=C(CSc1nnc(-c2ccncc2)n1Cc1ccccc1)NC1CCCc2ccccc21 (stereo not given)	8	-1	83*	-2
Cc1ccccc1NC(=S)NC1(C)CCS(=O)(=O)C1 (stereo not given)	10	-7	54*	7
CC(C)(C)n1nnnc1C(c1cccnc1)N1CCN(c2ccccn2)CC1 (stereo not given)	-3	-6	81*	5
O=C(Nc1ccc(Cl)cc1)c1ccc2c(c1)OCO2	-35	80*	-5	0
Cc1cc(OCC(=O)Nc2ccc(S(=O)(=O)NC3=NCCCCC3)cc2)c(C(C)C)cc1Cl	43	35	71*	-15
COc1ccc(C(=O)CSc2nnc(CNC(=O)c3ccco3)n2C)cc1	5	4	-1	1
COc1ccc(NC(=S)N(Cc2ccc(Cl)cc2)Cc2ccc(C(=O)O)cc2)cc1Cl	16	-12	2	8
Brc1ccc(C2C3=C(Nc4ncnn42)c2ccccc2OC3c2ccncc2)cc1 (stereo not given)	20	10	75*	-16
COc1ccc(CCNc2ncnc3sccc23)cc1OC	70*	-13	33	4
CCCOc1ccc(Br)cc1/C=N/O	32	10	6	2
Cn1c(=O)c([N+](=O)[O-])c(N2CCN(Cc3ccc4c(c3)OCO4)CC2)c2ccccc21	-19	.	.	.
NC(=NCCc1c[nH]c2ccccc12)NC(=O)c1ccc(Cl)cc1	52	15	60*	-34
COc1ccc(N2C(=O)CSC(c3ccccc3)C2=O)cc1 (stereo not given)	-4	14	-2	4
Cc1cccc(-c2nnc(NC(=O)c3ccc(Cl)cc3)o2)c1	79*	61	1	-3
CN(Cc1ccccc1)c1ncnc(N)c1[N+](=O)[O-]	41	-12	7	14
C/C(=N\NC(=O)c1c[nH]c2ccccc12)c1ccco1	33	20	45	-3
CC(C)Cc1csc(NC(=O)c2ccccc2Cl)c1C(=O)O	-10	-29	19	66*
COc1ccc(C(=O)OCC(=O)NC2CC2)cc1[N+](=O)[O-]	3	-17	48	1
CCCn1c(=N)n(CC(O)COc2ccc(C)cc2)c2ccccc21 (stereo not given)	2	.	.	.
c1ccc(CCSc2ncnc3nc[nH]c23)cc1	27	0	-13	-31
O=C(N/N=C/c1ccc(-c2ccc([N+](=O)[O-])cc2)o1)[C@H]1C[C@@H]1c1ccccc1	26	.	.	.
COc1ccc(C)c2sc(NNC(=O)COc3ccccc3)nc12	8	-4	12	-5
O=C1c2[nH]nc(-c3ccccc3O)c2C(c2cccc(Cl)c2)N1CC1CCCO1 (stereo not given)	52	11	32	25
